Consider twelve compounds from PubChem BioAssay (NCATS).

Several values for one entry are separate records, joined by “and”; a condition that tells them apart may be missing. Identical values can stand only once. Records with an inconclusive call do not appear. Values without a mark were called inactive. Activity calls are given as the source filed them. Unless noted, calls follow the shape of the dose curve; as a rule, active = well fitted curve in the direction sought with a large enough effect; inconclusive = small, poorly fitted or top-dose-only effect, or another doubt; inactive = no such curve, though single readings can be large; an effect the other way counts as inactive or inconclusive.

Experiment [1] has as its target Cellular tumor antigen p53 (Homo sapiens) (UniProt P04637). Nature of the experiment: Primary qHTS for small molecule compounds that upregulate eGFP-tagged delta133p53alpha (in N-terminal) cells. (AID 2060322).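 Also: 0% = DMSO vehicle and 100% = reference activator; nearly all actives have a fitted effect of over 75% in size.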 To be noted: NCI-H358 eGFP-delta133p53alpha fluorescence, 24 h; activation: stronger effect = higher value. In a few lines:
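NCI-H358 cells pre-induced 24 h with 10 ng/ml doxycycline to express N-terminal eGFP-delta133p53alpha, then dosed 24 h at 37C without doxycycline; fixed, Hoechst-stained, GFP intensity by laser scanning cytometry, normalized to DMSO (0%) and 57.5 uM 5-azacytidine (100%).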

The target is the same in experiment [2]. Nature of the experiment: Primary qHTS for small molecule compounds that upregulate eGFP-tagged delta133p53alpha (in C-terminal) cells. (AID 2060324).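 Also: 0% = DMSO wells and 100% = 57.5 µM 5-azacytidine.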 The following applies: NCI-H358 delta133p53alpha-eGFP (C-terminal tag), GFP fluorescence imaging, 24 h; series mostly up to 57.5 µM. In a few lines:
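NCI-H358 cells pre-induced 24 h with 100 ng/ml doxycycline to express delta133p53alpha-eGFP, then dosed in doxycycline-free medium for 24 h at 37C. Fixed, Hoechst-stained; GFP intensity by laser scanning cytometry, normalized to DMSO wells.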
For orientation: Quantitative high-throughput screening tests each substance at several concentrations.

Experiment [3] concerns the target Aldehyde dehydrogenase, mitochondrial (Homo sapiens) (UniProt P05091). Nature of the experiment: qHTS for Inhibitors of the Aldehyde Dehydrogenase Family (ALDH2) Validation screens (AID 2061302; active = well fitted inhibition curve with a large enough effect; title and protocol of this record describe different tests; also: potency is read from the fitted curve at half-maximal effect). To be noted: ALDH inhibition qHTS; series mostly up to 42.6 µM.
Experiment [4] can be described thus: BET inhibitor-based combinations targeting novel dependencies in MECOM-rearranged (r) AML: OCI-AML3 cell line (AID 2202232). Also: nearly all actives have a fitted effect of over 35% in size. Also: potency is read from the fitted curve at half-maximal effect. The following applies: CellTiter-Glo luminescence, 48 h; Potency: OCI-AML3 viability; series mostly up to 46 µM. In a few lines:
(§1)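 Viability of cells (500 per well) is scored by luminescent CellTiter-Glo at 48 hr post-dosing. Eleven-point titrations are normalized to DMSO and empty controls and reduced to AUC values.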
(In general: Cellular ATP, detected with luciferase, serves as a proxy for viable cell number.)

Experiment [5] in a line: BET inhibitor-based combinations targeting novel dependencies in MECOM-rearranged (r) AML: MV-4-11 cell line (AID 2202233). Also: nearly all actives have a fitted effect of over 45% in size. Also: potency is read from the fitted curve at half-maximal effect. The following applies: MV-4-11 AML viability, CellTiter-Glo luminescence, 48 h; series mostly up to 46 µM. In a few lines:
(§2)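 Using pin-tool transfer, drugs were added in 11 doses to cells (500/well), incubated 48 hr, and assessed with CellTiter-Glo. Z-AUC is a mean-centring transformation applied separately to each screened line.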

A short description of experiment [6]: BET inhibitor-based combinations targeting novel dependencies in MECOM-rearranged (r) AML: HNT-34 cell line (AID 2202234).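 Also: plate controls were vehicle wells for no effect and cell-free wells for full effect; nearly all actives have a fitted effect of over 35% in size.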 The following applies: HNT-34 AML viability, CellTiter-Glo luminescence, 48 h; series mostly up to 46 µM. In a few lines: as §2
A short description of experiment [7]: BET inhibitor-based combinations targeting novel dependencies in MECOM-rearranged (r) AML: UCSD-AML1 cell line (AID 2202235). Also: nearly all actives have a fitted effect of over 40% in size. Also: potency is read from the fitted curve at half-maximal effect. The following applies: UCSD-AML1 AML cells viability, CellTiter-Glo, 48 h; series mostly up to 46 µM. In a few lines:
as §2

Experiment [8] is described as follows: BET inhibitor-based combinations targeting novel dependencies in MECOM-rearranged (r) AML: AML-191 cell line (AID 2202236; also: nearly all actives have a fitted effect of over 35% in size; also: potency is read from the fitted curve at half-maximal effect). The following applies: AML-191 viability, CellTiter-Glo luminescence, 48 h; series mostly up to 46 µM. In a few lines: as §1
A short description of experiment [9]: BET inhibitor-based combinations targeting novel dependencies in MECOM-rearranged (r) AML: AML-194 cell line (AID 2202237;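 also: plate controls were vehicle wells for no effect and wells without cells for full effect; nearly all actives have a fitted effect of over 40% in size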). The following applies: AML-194 (MECOM-r AML) viability, CellTiter-Glo, 48 h; series mostly up to 46 µM. In a few lines: as §1
The nature of experiment [10]: BET inhibitor-based combinations targeting novel dependencies in MECOM-rearranged (r) AML: SET-2 cell line (AID 2202231). Also: nearly all actives have a fitted effect of over 35% in size. Also: potency is read from the fitted curve at half-maximal effect.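 As to viability: plate controls were DMSO treated cells for no effect and wells without cells for full effect.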 To be noted: SET-2 AML cells viability, CellTiter-Glo luminescence, 48 h; viability: stronger effect = lower value, concentration not given here. In a few lines: as §1
Experiment [11] deals with Retinaldehyde dehydrogenase 3 (Homo sapiens) (UniProt P47895). Nature of the experiment: qHTS for Inhibitors of the Aldehyde Dehydrogenase Family (ALDH1A3) Confirmatory screens (AID 2061311). Also: potency is read from the fitted curve at half-maximal effect; nearly all actives have a fitted effect of over 60% in size. The following applies: ALDH inhibition qHTS; series mostly up to 46 µM.
In experiment [12] the target is Retinal dehydrogenase 2 (Homo sapiens) (UniProt O94788). Nature of the experiment: qHTS for Inhibitors of the Aldehyde Dehydrogenase Family (ALDH1A2) Confirmation screens (AID 2061314). Also: nearly all actives have a fitted effect of over 65% in size. The following applies: ALDH1A2 enzyme inhibition qHTS confirmation; series mostly up to 45.9 µM.
Experiment [13] concerns the target Aldehyde dehydrogenase, mitochondrial (Homo sapiens) (UniProt P05091). Nature of the experiment: qHTS for Inhibitors of the Aldehyde Dehydrogenase Family (ALDH2) Confirmatory screens (AID 2061303; active = well fitted inhibition curve with a large enough effect; title and protocol of this record describe different tests; also: % is scaled to controls: 0 for no effect and ±100 for the full control effect; nearly all actives have a fitted effect of over 45% in size). To be noted: ALDH inhibition qHTS; series mostly up to 45.4 µM.
Experiment [14] can be described thus: qHTS for Inhibitors of the Aldehyde Dehydrogenase Family (ALDH1A2, ALDH1A3, ALDH2, ALDH3A1) (AID 2061307). Also: % is scaled to controls: 0 for no effect and ±100 for the full control effect; nearly all actives have a fitted effect of over 50% in size. The following applies: ALDH inhibition qHTS; series mostly up to 50.3 µM.
The target of experiment [15] is Retinaldehyde dehydrogenase 3 (Homo sapiens) (UniProt P47895). Nature of the experiment: qHTS for Inhibitors of the Aldehyde Dehydrogenase Family (ALDH1A3) Validation screen (AID 2061312). Also: % is scaled to controls: 0 for no effect and ±100 for the full control effect; nearly all actives have a fitted effect of over 45% in size. To be noted: ALDH1A3 enzyme inhibition qHTS validation, fluorescence; series mostly up to 84.7 µM.
For experiment [16], the target named is Aldehyde dehydrogenase 1A1 (Homo sapiens) (UniProt P00352). Nature of the experiment: qHTS for Inhibitors of the Aldehyde Dehydrogenase Family (ALDH1A1) Confirmatory screens (AID 2061316). Also: nearly all actives have a fitted effect of over 65% in size. Also: potency is read from the fitted curve at half-maximal effect. To be noted: ALDH inhibition qHTS; series mostly up to 47.3 µM.

Cellular tumor antigen p53 (Homo sapiens), sequence (P04637 whole entry, looked up): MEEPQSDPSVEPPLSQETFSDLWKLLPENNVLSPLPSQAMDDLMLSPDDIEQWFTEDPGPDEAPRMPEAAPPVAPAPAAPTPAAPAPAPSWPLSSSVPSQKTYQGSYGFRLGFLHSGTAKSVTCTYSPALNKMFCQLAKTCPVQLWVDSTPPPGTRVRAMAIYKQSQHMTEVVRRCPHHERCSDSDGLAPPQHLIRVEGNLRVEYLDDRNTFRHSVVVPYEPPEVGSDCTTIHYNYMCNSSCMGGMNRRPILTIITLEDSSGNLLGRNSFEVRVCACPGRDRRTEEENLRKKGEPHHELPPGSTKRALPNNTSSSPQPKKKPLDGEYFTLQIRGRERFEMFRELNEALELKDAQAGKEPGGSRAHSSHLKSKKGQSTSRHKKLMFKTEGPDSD

`O=C(c1ccccc1)c1ccc2n1CCC2C(=O)O` (stereo not drawn): in [1], the activation is -6.21% and -3.1%. The Potency result in experiment [2], in experiment [3], in experiment [4], in [5], in experiment [6] and in experiment [7] was “inactive” each time. Also, the Potency entry in experiment [8] and in experiment [9] was “inactive” each time.

For the compound `COc1ccccc1N1CCN(CC(O)COc2cccc3ccccc23)CC1` (stereo not drawn), in [1], the activation was 17.1% and 24.3% and -36.9%. For the same compound, the Potency result in experiment [2], in experiment [3] and in experiment [9] was “inactive” each time. The Potency in experiment [10] is 13.2 µM (active); in experiment [5], 14.8 µM (active); in experiment [7], 5.25 µM (active); in experiment [8], 9.34 µM (active).

Consider `O=c1ccc2ccc(O)c(O)c2o1`, for which the activation in [1] is 0.546% and -34.3%. Also, the Potency entry in experiment [2] and in experiment [12] was “inactive” in each case. Also, the Potency in experiment [11] was 8.96 µM (active).

As for `Cc1cccc(C)c1OCC(N)C(C)C` (stereo not drawn), the activation in experiment [1] was -8.7%. Besides, the Potency entry in experiment [2], in experiment [13], in [14] and in [12] was “inactive” each time.

With `Clc1ccc2nsnc2c1NC1=NCCN1`, the activation in experiment [1] is 17.5% and 19.5%. Also, the Potency result in [2], in [3], in [4], in [6], in experiment [7] and in [8] was “inactive” throughout. Moreover, the Potency result in experiment [9] is “inactive”. Further, the viability (usually a read-out of living cells in per cent, often relative to untreated cells) in experiment [10] was 111%.

For `Cc1nc(N=Nc2cc(S(=O)(=O)O)c3cc([N+](=O)[O-])cc(S(=O)(=O)O)c3c2)c(COP(=O)(O)O)c(C=O)c1O`, the activation in [1] is -72.9%. The Potency result in [2], in [13], in experiment [14], in experiment [15], in [12] and in [16] was “inactive” each time. For the same compound, the Potency in experiment [11] was 22.5 µM (active).

As to `Oc1ccc(C2CNCCc3c2cc(O)c(O)c3Cl)cc1` (stereo not drawn), in [1], the activation is -18.2% and -20.9% and -11.7%. The Potency result in experiment [2], in experiment [3], in experiment [4], in experiment [5], in experiment [6] and in [7] was “inactive” throughout. In [9], the Potency entry is “inactive”. Besides, the viability in experiment [10] is 108%.

For the compound `O=C(c1cc(O)c(O)c([N+](=O)[O-])c1)c1ccccc1F`, the activation in experiment [1] is -61.3%. For the same compound, the Potency entry in experiment [2], in experiment [13] and in experiment [12] was “inactive” each time. Also, the Potency in experiment [11] was 3.18 µM (active); in experiment [16] it was 12.7 µM (active).

Turning to `Cn1ncc(S(=O)(=O)Cc2ccccc2)c(Br)c1=O`, the activation in experiment [1] is -32.8%. Besides, the Potency result in experiment [2] and in experiment [14] was “inactive” in each case.

With `CCN(CC)CCn1c(=O)c(Cc2ccc(OC)cc2)nc2ccccc21`, the activation in experiment [1] was 3.86% and 2.44%. The Potency result in experiment [2], in [3], in experiment [4], in experiment [5], in experiment [7] and in experiment [8] was “inactive” in each case. In addition, the Potency result in experiment [9] was “inactive”. Moreover, in [10], the viability is 107%.

With `O=C1c2c(O)cc(O)cc2OC(c2ccc(O)c(O)c2)C1O` (stereo not drawn), in experiment [1], the activation was 31.8% and -16.9%. Also, the Potency result in [2] and in [15] was “inactive” throughout. The Potency in [4] is 23.5 µM (active); in [5] it was 18.6 µM (active). Also, in experiment [7], the outcome was inactive.

`O=c1c(-c2ccc(O)cc2)coc2cc(OC3O[C@H](CO)[C@H](O)[C@H](O)[C@H]3O)cc(O)c12` (stereo partly drawn): the activation in experiment [1] is 21%. Further, the Potency in experiment [3] was 44.7 µM (active).
